Rows were chosen to be rich in hits. Some 2.4% of all compounds tested hit in one or more screens of this group.
Pol eta inh-1 – DNA polymerase eta (human) inhibition; recombinant Pol eta, fluorescent DNA replication assay; 390,000 tested, 1.2% active; Q9Y253; Potency, µM (series often up to 114 µM), usual class: inhibitors; AID 588591
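Fluorescent replication assay: 50 nM final substrate added after a 15 min room-temperature compound preincubation with 10 nM enzyme. Signal taken at 0 min and again at 10 min.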
FEN1 inh-1 – inhibitors of human flap endonuclease 1. P39748. Recombinant FEN1 flap cleavage, fluorescence, 15 min. Potency, µM (series often up to 114 µM), hits mostly inhibitors. 390,000 tested, 0.35% active; also: nearly all actives have a fitted effect of over 65% in size
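Enzyme 10 nM, 15 min RT preincubation with compound; start with substrate 50 nM final; reads at 0 and 15 min; qHTS titration, four-parameter Hill fit.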
POLI inh – blocks human DNA polymerase iota activity; 390,000 tested, 1% active; Pol iota fluorescent replication assay, 10 min; Potency, µM (top dose mostly 115 µM), hits mostly inhibitors
Target sequence (Q9UNA4 whole entry, looked up): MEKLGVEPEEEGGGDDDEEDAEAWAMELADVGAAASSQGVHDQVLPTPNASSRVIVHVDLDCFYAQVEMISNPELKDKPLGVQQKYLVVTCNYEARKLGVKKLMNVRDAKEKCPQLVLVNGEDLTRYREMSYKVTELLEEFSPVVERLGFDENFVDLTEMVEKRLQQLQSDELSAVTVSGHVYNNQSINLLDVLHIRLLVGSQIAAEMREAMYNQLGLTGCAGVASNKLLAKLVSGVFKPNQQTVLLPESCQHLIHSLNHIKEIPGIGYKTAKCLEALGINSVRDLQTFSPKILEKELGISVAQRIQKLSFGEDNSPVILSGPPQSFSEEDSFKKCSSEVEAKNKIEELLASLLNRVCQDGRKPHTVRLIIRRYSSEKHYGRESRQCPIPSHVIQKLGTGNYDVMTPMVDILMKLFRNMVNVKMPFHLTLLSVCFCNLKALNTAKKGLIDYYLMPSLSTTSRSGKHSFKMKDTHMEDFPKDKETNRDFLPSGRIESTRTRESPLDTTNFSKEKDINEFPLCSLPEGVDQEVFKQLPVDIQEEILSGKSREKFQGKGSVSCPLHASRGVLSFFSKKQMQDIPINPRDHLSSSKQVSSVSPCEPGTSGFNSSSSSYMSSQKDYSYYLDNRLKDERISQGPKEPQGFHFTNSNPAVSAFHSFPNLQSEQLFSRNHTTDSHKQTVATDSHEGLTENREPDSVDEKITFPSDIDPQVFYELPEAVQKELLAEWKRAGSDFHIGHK
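Pol iota at 10 nM preincubated 15 min with compounds at room temperature; reaction started with fluorescent substrate, 50 nM final. Fluorescence read kinetically at 0 and 10 min; buffer-only wells as negative control.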
WRN helicase inh-1 – blocks human WRN helicase. Potency, µM (titrated, usually from 114 µM), usual class: inhibitors. WRN helicase unwinding, fluorescent forked duplex, kinetic. Q14191. 360,000 tested, 0.46% active; also: nearly all actives have a fitted effect of over 55% in size
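Enzyme (20 nM final) and test compound sit together 15 min at room temperature before substrate addition. Substrate is a single-forked duplex oligonucleotide (100 nM) labelled with fluorophore and quencher, with 2 mM ATP; helicase unwinding raises red fluorescence, read kinetically.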
Pol kappa inh-1 – blocks human DNA polymerase kappa activity; AID 588579; 400,000 tested, 0.53% active; Potency, µM (top dose mostly 107 µM), actives largely listed as inhibitors; purified Pol kappa, fluorescent DNA synthesis assay, 10 min
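Readout: fluorescence, taken kinetically at 0 and 10 min. Conditions: 10 nM Pol kappa, 15 min RT compound preincubation, 50 nM substrate final. Controls: enzyme-free buffer wells.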
Pol beta inh – inhibitors of human DNA polymerase beta; AID 485314; P06746; 340,000 tested, 1.3% active; Potency, µM (highest dose often 114 µM), hits mostly inhibitors; Pol beta primer extension/strand displacement, fluorescence kinetic
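Pol beta (10 nM) and compounds were preincubated 15 min at room temperature, then 50 nM substrate (final) started primer extension/strand displacement. Reads were taken at 0 and 10 min; concentration-response data were fitted to a four-parameter Hill equation.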
TbPGK inh – validation of Trypanosoma brucei phosphoglycerate kinase inhibitors | 500 tested, 79% active | Potency, µM (highest dose often 57.5 µM), actives largely listed as inhibitors | shares compounds with Pol kappa inh-1 | TbPGK coupled GAPDH assay, Kinase-Glo luminescence; also: nearly all actives have a fitted effect of over 65% in size
Pol iota confirm – Human Pol iota inhibitor confirmatory assay; 1,500 tested, 77% active; shares compounds with Pol kappa inh-1; Pol iota primer extension, TAMRA/BHQ fluorescence; Potency, µM, most hits filed as inhibitors
Pol kappa inh-2 – confirmation of human DNA polymerase kappa inhibitors; purified Pol-kappa, fluorescent strand-displacement substrate; AID 720501; 920 tested, 76% active; Potency, µM, most hits filed as inhibitors; shares compounds with Pol eta inh-1
Pol eta inh-2 – confirmation of human DNA polymerase eta inhibitors | shares compounds with Pol eta inh-1 | Pol eta primer extension, TAMRA/BHQ fluorescence, 10 min | Potency, µM, usual class: inhibitors | 2,600 tested, 64% active
FEN1 inh-2 – FEN1 inhibition, cherry-pick retest; shares compounds with FEN1 inh-1; 880 tested, 79% active; Potency, µM, actives largely listed as inhibitors; FEN1 flap cleavage, TAMRA/BHQ2 fluorogenic DNA substrate; AID 720498; also: nearly all actives have a fitted effect of over 60% in size
WRN helicase inh-2 – WRN helicase inhibition, cherry-pick retest. shares compounds with WRN helicase inh-1. WRN helicase DNA unwinding, fluorescence kinetic. Potency, µM (titrated, usually from 57.1 µM), usual class: inhibitors. 610 tested, 63% active. AID 720497; also: nearly all actives have a fitted effect of over 65% in size
TO DNA binding – binds DNA, flagged in WRN inhibitor counterscreen; shares compounds with WRN helicase inh-1; thiazole orange DNA binding displacement, fluorescence; Potency, µM (doses to about 57.1 µM), hits mostly inhibitors; 610 tested, 10% active;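 also: drop in dye fluorescence marks compound binding to DNA; nearly all actives have a fitted effect of over 60% in size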
BLM helicase inh – blocks human BLM helicase in WRN counterscreen; Recombinant BLM helicase DNA unwinding, red fluorescence; Potency, µM (titrated, usually from 57.1 µM), most hits filed as inhibitors; shares compounds with WRN helicase inh-1; 610 tested, 60% active; also: nearly all actives have a fitted effect of over 60% in size
Numbers stand for hits. Calls follow the shape of the dose curve; as a rule, active = well fitted curve in the direction sought with a large enough effect; inconclusive = small, poorly fitted or top-dose-only effect, or another doubt; inactive = no such curve, though single readings can be large; an effect the other way counts as inactive or inconclusive.

COC(=O)c1ccc(NC(=O)N2CCc3c([nH]c4ccccc34)C2c2ccc(C)cc2)cc1 (centres undefined) was read as FEN1 inh-1 inactive, POLI inh inactive, Pol kappa inh-1 inactive and Pol beta inh inactive.
O=C1CSC(=S)N1c1ccc(F)c(Cl)c1 was read as Pol eta inh-1 inactive, FEN1 inh-1 inactive, POLI inh inconclusive, WRN helicase inh-1 inactive, Pol kappa inh-1 inactive and Pol beta inh inactive.
Screening CCOc1ccc(N2CC(c3nc4ccccc4n3Cc3cccc(Cl)c3)CC2=O)cc1 (centres undefined) returned Pol eta inh-1 inactive, FEN1 inh-1 inactive, POLI inh inactive, Pol kappa inh-1 inactive and Pol beta inh inactive.
`COc1ccc(C(=O)c2cn(CC(=O)Nc3ccc4c(c3)OCCO4)c3ccc(OC)cc3c2=O)cc1` gave Pol eta inh-1 inconclusive, FEN1 inh-1 40µM, POLI inh 14µM, Pol kappa inh-1 inconclusive, Pol beta inh 8.9µM, Pol iota confirm 7.5, Pol kappa inh-2 6, Pol eta inh-2 inconclusive, WRN helicase inh-2 12µM, TO DNA binding 7.6µM and BLM helicase inh 7.6µM.
For O=C(COC(=O)/C=C/c1ccc(F)cc1)NCc1ccco1 the results were Pol eta inh-1 inactive, FEN1 inh-1 inactive, POLI inh inactive, WRN helicase inh-1 inactive, Pol kappa inh-1 inactive and Pol beta inh inactive.
Screening COc1ccc(CN2C(=O)N(c3ccc(OC)cc3)C(=O)C2CC(=O)Nc2ccccc2)cc1 (centres undefined) returned Pol eta inh-1 inactive, FEN1 inh-1 inactive, POLI inh inactive, WRN helicase inh-1 inactive, Pol kappa inh-1 inactive and Pol beta inh inactive.
Screening CN1CCN(c2ccc(Nc3c4ccccc4nc4ccccc34)cc2)CC1 returned Pol kappa inh-1 18.9µM, Pol iota confirm 42.3, Pol kappa inh-2 29.9, FEN1 inh-2 19, WRN helicase inh-2 6.07µM, TO DNA binding 7.64µM and BLM helicase inh 24.1µM.
CC1=NOC(=O)/C1=C\c1ccc(-c2ccc(Cl)c(C(=O)O)c2)o1 was read as Pol eta inh-1 4.5µM, FEN1 inh-1 inconclusive, POLI inh 11µM, WRN helicase inh-1 35µM, Pol kappa inh-1 35µM, Pol beta inh 14µM, Pol iota confirm 42, Pol eta inh-2 21, WRN helicase inh-2 19µM, TO DNA binding inactive and BLM helicase inh 27µM.
Screening O=C(O)c1ccc(-n2cccc2/C=N\NC(=O)c2cc3cc(Br)ccc3o2)cc1 returned Pol eta inh-1 3.2µM, FEN1 inh-1 inconclusive, POLI inh 7.1µM, WRN helicase inh-1 40µM, Pol kappa inh-1 14µM, Pol beta inh inconclusive, TbPGK inh 9.2µM, Pol iota confirm 3, Pol eta inh-2 5.4, FEN1 inh-2 inconclusive, WRN helicase inh-2 15µM, TO DNA binding inactive and BLM helicase inh 5.4µM.
For COc1ccc(C2Nc3ccccc3C(=O)N2Cc2ccco2)cc1COc1ccc(N)cc1 (centres undefined) the results were Pol iota confirm 75.2, Pol eta inh-2 84.9, WRN helicase inh-2 10.8µM, TO DNA binding inconclusive and BLM helicase inh 3.04µM.
For O=c1c(C(c2ccc(O)cc2)c2c(O)nc3n(c2=O)CCCS3)c(O)nc2n1CCCS2 the results were Pol eta inh-1 12.6µM, FEN1 inh-1 inactive, POLI inh inconclusive, WRN helicase inh-1 inconclusive, Pol kappa inh-1 inconclusive, Pol beta inh inactive, Pol iota confirm inconclusive, Pol eta inh-2 75.7, WRN helicase inh-2 inconclusive, TO DNA binding inactive and BLM helicase inh 19.2µM.
COc1ccc(NC(=O)/C(C#N)=C\c2ccc(OCc3ccc(C(=O)O)cc3)c(OC)c2)cc1 was read as Pol eta inh-1 inconclusive, FEN1 inh-1 inconclusive, POLI inh 32µM, WRN helicase inh-1 35µM, Pol kappa inh-1 inactive, Pol beta inh inactive, Pol iota confirm inconclusive, Pol eta inh-2 inconclusive, WRN helicase inh-2 inactive, TO DNA binding inconclusive and BLM helicase inh inconclusive.
OC(C[n+]1cccc(Br)c1)c1ccccc1 (centres undefined) was read as FEN1 inh-1 inactive, POLI inh inactive and Pol kappa inh-1 inactive.
`Cc1cc(NC(=O)CSc2cn(CCNC(=O)c3ccccc3)c3ccccc23)no1` gave Pol eta inh-1 inconclusive, FEN1 inh-1 31.6µM, POLI inh inconclusive, WRN helicase inh-1 31.6µM, Pol kappa inh-1 11.2µM, Pol beta inh inactive, TbPGK inh 1.16µM, Pol iota confirm 8.44, Pol eta inh-2 10.7, FEN1 inh-2 67.5, WRN helicase inh-2 12.1µM, TO DNA binding inactive and BLM helicase inh 3.41µM.
